MBD2 inh: inhibitors of human MBD2 binding to methylated oligonucleotide; TR-FRET; inhibition, % at 4.4 µM; 0.31% of 370,000 active; in the data active = inhibition above about 13%
UHRF1 MBD2 ctr: UHRF1 methyl-DNA binding inhibition; UHRF1 binding to methylated oligo, TR-FRET; inhibition, % at 4.4 µM; 0.75% of 370,000 active; AID 687016; in the data active = inhibition above about 21%;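 also: UHRF1 SRA domain binding a hemimethylated CpG hairpin DNA probe; 0% = median of test compound wells and 100% = reference inhibitor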
LEDGF integ inh: blocks HIV-1 LEDGF/p75-dependent DNA integration. inhibition, % at 3.7 µM. 0.64% of 370,000 active. AID 743269. TR-FRET IN-LEDGF/p75 DNA integration, Eu/Cy5;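 active = inhibition above the screen-wide mean plus 3 SD, cut at about 13% in these data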;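 also: signal is the Cy5 over europium emission ratio at 671 and 618 nm; 0% = plate median of compound wells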
PLC-beta3 inh: PLC-beta3 (human) inhibition, primary screen; Q01970; Purified PLC-beta3, fluorogenic substrate, fluorescence; inhibition, % at 12.2 µM; 0.18% of 370,000 active; AID 720704; in the data active = inhibition above about 11%;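 also: 0% = median of compound wells on plate and 100% = full blocker control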
PLC-gamma1 inh: blocks human PLC-gamma1 enzyme activity | purified PLC-gamma1, fluorogenic substrate, fluorescence | 0.84% of 370,000 active | P19174 | inhibition, % at 12.2 µM | AID 720700
Target sequence (P19174 whole entry, looked up): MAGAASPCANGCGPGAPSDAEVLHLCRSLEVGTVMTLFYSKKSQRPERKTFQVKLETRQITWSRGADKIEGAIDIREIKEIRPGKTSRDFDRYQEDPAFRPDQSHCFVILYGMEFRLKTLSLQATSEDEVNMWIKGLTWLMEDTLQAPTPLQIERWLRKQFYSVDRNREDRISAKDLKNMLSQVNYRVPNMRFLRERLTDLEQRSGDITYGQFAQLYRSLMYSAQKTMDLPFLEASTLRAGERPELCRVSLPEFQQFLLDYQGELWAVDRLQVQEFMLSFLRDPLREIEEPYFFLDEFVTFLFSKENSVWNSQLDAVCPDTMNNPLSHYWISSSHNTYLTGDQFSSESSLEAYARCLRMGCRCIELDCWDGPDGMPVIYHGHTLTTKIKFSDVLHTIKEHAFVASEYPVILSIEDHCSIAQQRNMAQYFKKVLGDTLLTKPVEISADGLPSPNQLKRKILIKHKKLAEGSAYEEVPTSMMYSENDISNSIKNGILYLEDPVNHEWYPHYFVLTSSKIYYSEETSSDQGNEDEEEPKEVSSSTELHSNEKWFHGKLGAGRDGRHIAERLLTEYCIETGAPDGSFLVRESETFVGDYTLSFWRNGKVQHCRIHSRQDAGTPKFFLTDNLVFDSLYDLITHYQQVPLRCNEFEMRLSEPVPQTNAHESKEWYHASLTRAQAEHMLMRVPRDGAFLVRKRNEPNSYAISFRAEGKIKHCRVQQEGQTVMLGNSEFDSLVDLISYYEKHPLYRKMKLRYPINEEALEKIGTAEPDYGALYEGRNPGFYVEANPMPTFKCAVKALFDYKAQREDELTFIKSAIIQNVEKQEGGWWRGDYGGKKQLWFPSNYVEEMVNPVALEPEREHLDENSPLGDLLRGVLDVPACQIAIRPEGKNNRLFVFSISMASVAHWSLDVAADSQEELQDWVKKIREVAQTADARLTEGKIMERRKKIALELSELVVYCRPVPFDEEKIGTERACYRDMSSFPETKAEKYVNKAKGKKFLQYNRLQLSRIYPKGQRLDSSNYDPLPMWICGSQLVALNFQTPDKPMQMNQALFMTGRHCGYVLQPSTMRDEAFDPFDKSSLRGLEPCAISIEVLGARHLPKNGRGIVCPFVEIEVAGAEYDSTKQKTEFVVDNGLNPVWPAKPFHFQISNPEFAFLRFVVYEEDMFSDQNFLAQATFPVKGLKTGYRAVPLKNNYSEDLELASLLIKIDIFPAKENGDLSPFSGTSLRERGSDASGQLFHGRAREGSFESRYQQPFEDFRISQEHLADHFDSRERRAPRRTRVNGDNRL
PLCgamma1 ctr: counter-screen for PLC-beta3 inhibitors: inhibitors of human PLC-gamma1; shares compounds with PLC-gamma1 inh; purified PLC-gamma1, fluorogenic substrate, fluorescence; inhibition, % at 12.3 µM; 3.1% of 3,300 active
PLCbeta3 conf: human PLC-beta3 inhibition, confirmation; inhibition, % at 12.3 µM; 1% of 3,300 active; purified PLC-beta3, fluorogenic substrate fluorescence; shares compounds with PLC-gamma1 inh; AID 743261; in the data active = inhibition above about 11%
* hit, by the source's call; . = no result given; ! = not confirmed by another sample. Sampled rows, rich in hits. Any-hit rate of the full collection: about 2.4%. Rule as the data show it, unless noted: active = inhibition above about 9.5%; inactive = the rest.

SMILES	MBD2 inh	UHRF1 MBD2 ctr	LEDGF integ inh	PLC-beta3 inh	PLC-gamma1 inh	PLCgamma1 ctr	PLCbeta3 conf
CCOc1c(Cl)cc(CNCC(O)c2ccccc2)cc1OC (stereo not drawn)	-4	-4	1	2	11*	2	5
Cc1ccc(-n2nc3c(=O)n(CCCC(=O)NCc4ccccc4C)nc(C)c3c2C)cc1	1	-1	2	-2	14*	-8	-3
C=CCNC(=O)Nc1ccc2c(c1)[C@]1(CC(=O)N(CC(C)C)C1c1ccccc1)C(=O)N2C (stereo partly drawn)	-5	-2	1	-3	0	.	.
Cc1ccc(S(=O)(=O)c2cccc(S(=O)(=O)N3CCCC3)c2)cc1S(=O)(=O)N1CCCC1	3	12	6	14*	9.9*	-1	0
COc1ccc(CNC(=O)O[C@H]2CN(C(=O)OC(C)C)N(C(=O)OC(C)C)[C@@H]3CN(S(=O)(=O)c4ccc(C)cc4)C[C@]23O)cc1OC	3	-1	0	1	-4	.	.
O=C(CN1CCc2ccccc2C1)Nc1ccc(F)cc1F	-6	5	1	-2	10*	-6	-3
CCN(CC)C(=O)CN1C(=O)C2CCCCN2C(=O)c2ccccc21 (stereo not drawn)	-1	4	-6	-5	-5	.	.
COC(=O)c1oc2c(c1C)C(=O)CCC2	2	3	-6	-5	1	.	.
CCOC(=O)C1=C(COc2ccccc2)NC(=O)NC1c1ccc(Cl)cc1 (stereo not drawn)	4	3	2	5	6	.	.
Cc1nn(-c2cccc(Cl)c2)c2nc(-c3ccco3)cc(C(=O)O)c12	1	8	13	-384	-286	.	.
COC(=O)c1ccc(OCCOc2ccccc2)cc1	-5	1	5	1	11*	-7	-4
O=C(Nc1cccnc1)c1ccccc1Oc1ccccc1	-6	4	4	11*	5	-10	-1
Cc1ccc(S(=O)(=O)N2CCN(C(=O)c3cccn3C)CC2)cc1	4	2	-5	-3	0	.	.
C=CCNC(=S)NNC(=O)c1ccc(C)c(Cl)c1	-6	3	0	2	13*	-5	0
Cc1[nH]c2ccccc2c1C(=O)CSC(=S)N1CCCCC1	1	6	1	6	15*	-2	2
Cc1cccc(N2CCN(C(=O)c3ccc4ncsc4c3)CC2)c1C	2	6	-1	3	12*	-8	-26
CCc1ccc(OCC(=O)NC(C)(C)C)cc1	3	-3	3	4	10*	-6	0
O=C(Nc1ccncc1)c1cccc(S(=O)(=O)N2CCCC2)c1	2	2	4	-3	10*	-2	-3
Cc1ccccc1-n1c(SC(C)C(N)=O)nnc1-c1cccnc1 (stereo not drawn)	-3	0	-2	2	11*	-2	1
COc1cc(/C=N\NC(=O)c2ccc(Cl)cc2)ccc1Oc1ccc([N+](=O)[O-])cn1	-6	4	9	0	5	.	.
COc1cccc(CNC(=O)C2CCC(CNS(=O)(=O)c3cccc4cccnc34)CC2)c1OC (stereo not drawn)	-1	-3	0	-2	-5	.	.
O=C(Cc1ccccc1Cl)Nc1cccc(S(=O)(=O)N2CCOCC2)c1	2	0	3	2	9.9*	-3	-3
COc1ccc([C@H](C#Cc2ccccc2)CC(=O)O)cc1OC1CCCC1	-2	2	-2	-3	-4	.	.
COC1CCN(C(=O)c2cc(COc3ccc(-n4cncn4)cc3)on2)CC1	-5	-2	-1	-4	0	.	.
O=[N+]([O-])c1cccnc1SCc1ccccc1	-3	3	6	0	15*	2	0
SMILES	MBD2 inh	UHRF1 MBD2 ctr	LEDGF integ inh	PLC-beta3 inh	PLC-gamma1 inh	PLCgamma1 ctr	PLCbeta3 conf
CN(C)c1ncnc2c1ncn2[C@H]1CN(Cc2ccc(F)cc2)C[C@@H](CO)O1	0	-2	4	0	-1	.	.
c1ccc([C@H]2CNCCN2CCc2cccc3ccccc23)cc1	-1	2	-4	5	12*	-5	-3
O=C(CC1C=CCC1)OCCN1CCN(C2CN(Cc3cn(Cc4ccccc4Cl)nn3)S(=O)(=O)C2)CC1 (stereo not drawn)	0	3	4	5	0	.	.
CCOc1cc(CNC(C)C)c(Cl)cc1OCC(=O)NCCc1ccccc1	-2	0	1	2	1	.	.
N=c1c2c(ccn1Cc1ccccc1)Oc1ccc3ccccc3c1C2c1ccccc1 (stereo not drawn)	3	2	-4	-6	0	.	.
CCCCCCSc1ccc([C@H]2N[C@@](CC(C)C)(C(=O)OC)[C@H]3C(=O)N(CC)C(=O)[C@@H]23)cc1	2	7	3	6	16*	-1	1
Cc1nnc(NC(=O)CC(C)c2ccccc2)s1 (stereo not drawn)	2	1	-2	-6	-2	.	.
COc1ccc(-c2cc(C3CCNCC3)[nH]n2)cc1	-2	-2	10	-1	16*	8	1
CC(=O)Nc1ccc(-c2ccnc3c2CC(C)(C(=O)NC(C)C)O3)cc1 (stereo not drawn)	10	2	-1	-1	12*	-8	-1
C[C@H]1[C@@H](OC(=O)NCCc2c[nH]c3ccccc23)CC[C@@]23CCCN2C(=O)CCC[C@@H]13	-1	-1	-6	-2	-2	.	.
COc1ccccc1NC(=O)c1ccccc1S(=O)(=O)c1ccc([N+](=O)[O-])cc1	-3	1	-1	-1	9.8*	-2	-2
COC(=O)[C@H](CC(C)C)N(CCc1cn(Cc2ccc(C)cc2)nn1)S(=O)(=O)c1ccc(F)cc1Br	6	-1	0	5	3	.	.
C/C(=N\NC(=O)c1nnn(-c2nonc2N)c1CSc1ccc(C)cc1)c1cccs1	0	0	-1	0	10*	-11	-6
CC(C)CNC(=O)C1(C)CCCCCN1C(=O)c1cc2ccccc2s1 (stereo not drawn)	4	4	5	7	14*	-5	2
Cc1ccc(S(=O)(=O)N(CC(=O)N/N=C/c2cccc(C)c2)c2cccc3cccnc23)cc1	-1	5	1	-1	11*	-3	-1
O=C(OCc1cc(=O)n2ccsc2n1)c1ccccc1O	2	0	-3	-7	-3	.	.
CCC(c1nnnn1-c1ccc2c(c1)OCCO2)N1CCN(CC)CC1 (stereo not drawn)	-6	4	3	7	10*	-7	-54

Bioassay records as filed in PubChem BioAssay.
